Only some compounds are listed: those with a hit (about 15% of all), similar ones and a draw of the others.
Pf growth 96h – P. falciparum growth inhibition at 96 hours; P. falciparum luciferase reporter growth, 96 h; Potency, µM (highest dose often 28.7 µM), inactives show at the top dose activity change, negative = inhibition, hits mostly inhibitors; 6.9% of 320,000 active; AID 504834; also: potency is read from the fitted curve at half-maximal effect; % is scaled to controls: 0 for no effect and ±100 for the full control effect
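Cell-based qHTS: luciferase-tagged P. falciparum in erythrocytes (2% hematocrit, 0.05% parasitemia final) incubated with compounds for 96 hours, 37 C, 5% CO2; luciferase detection reagent then added and luminescence measured.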
HCV inh – inhibitors of hepatitis C virus infection; Huh7.5.1 HCVcc-Cre infection, luciferase reporter, 44 h; Potency, µM (highest dose often 41.8 µM), inactives show at the highest dose activity change, negative = inhibition, usual class: inhibitors; 3.4% of 340,000 active; AID 651820; also: potency is read from the fitted curve at half-maximal effect; % is scaled to controls: 0 for no effect and ±100 for the full control effect
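HCVcc-Cre virus at an moi near 0.5 was added right after compound to cells cultured 4 h from seeding (1,000 cells/well). Luciferase activity was determined 44 h later, 15 min after substrate addition at RT.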
SARS PLpro yeast – inhibitors of SARS-CoV papain-like protease in yeast; S. cerevisiae expressing SARS-CoV PLpro, growth rescue; Potency, µM (top dose mostly 32.9 µM), for the others: at the top dose activity, positive = growth rescue, usual class: activators; 0.19% of 330,000 active; AID 485353; calls by dose curve; also: potency is read from the fitted curve at half-maximal effect; 0% is about no effect; nearly all actives have a fitted effect of over 55% in size
Sm TGR block – inhibitors of Schistosoma mansoni thioredoxin glutathione reductase. Q962Y6. purified TGR, DTNB reduction, TNB absorbance 405 nm. Potency, µM (titrated, usually from 114 µM), for inactives: top-dose activity change, negative = inhibition, most hits filed as inhibitors. 3% of 360,000 active. AID 485364; also: potency is read from the fitted curve at half-maximal effect; % is scaled to controls: 0 for no effect and ±100 for the full control effect; nearly all actives have a fitted effect of over 60% in size
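TGR 20 nM + NADPH 100 uM (dispensed conc.), cpd preinc 15 min RT; start with NADPH (500 uM addition) then DTNB (15 mM addition). Kinetic TNB absorbance, 405 nm filter. Four-parameter Hill fit across titration.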
HCMV inh – human cytomegalovirus inhibition. 4.5% of 410,000 active. activity change, negative = inhibition, % at 57.5 µM. HFF cells, HCMV-luciferase reporter, 72 h; stronger effect = lower value; in the data active = activity change below about -60%; inconclusive = no clear call, values can overlap the other calls; inactive = above about -39%; also: % is scaled to controls: 0 for no effect and ±100 for the full control effect
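Luciferase read-out from HCMV-luciferase-infected HFFs (MOI 1 PFU/cell) 72 h post infection at 37C; compounds added after 16 h cell attachment; activity normalized between buffer-only basal and Salinomycin (10uM) inhibitor controls.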
Pf growth 48h – P. falciparum growth inhibition at 48 hours (one generation); P. falciparum luciferase growth in erythrocytes, 48 h; Potency, µM (top dose mostly 28.7 µM), without a hit: at the highest dose activity change, negative = inhibition, usual class: inhibitors; 5.9% of 310,000 active; also: potency is read from the fitted curve at half-maximal effect; % is scaled to controls: 0 for no effect and ±100 for the full control effect
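Here the parasites carry a stable luciferase gene and grow inside erythrocytes in Albumax-based RPMI medium with compound for one erythrocytic cycle. Activity is scored as loss of luminescent signal.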
The depositor's hits bear a star; ? = inconclusive; / = no result given; [ ] = another dose, or the depositor's remark. Unless noted, calls follow the shape of the dose curve; as a rule, active = well fitted curve in the direction sought with a large enough effect; inconclusive = small, poorly fitted or top-dose-only effect, or another doubt; inactive = no such curve, though single readings can be large; an effect the other way counts as inactive or inconclusive.

SMILES	Pf growth 96h	HCV inh	SARS PLpro yeast	Sm TGR block	HCMV inh	Pf growth 48h
O=C(Nc1ccc2ccccc2c1)N1CCCN(CCOc2ccccc2)CC1	0.9%	-29.8%	-2.0%	1.9%	-29.0	?
CCOC(=O)c1sc(NCc2ccco2)c(-c2nc3ccccc3s2)c1N	?	10µM*	-3.4%	11.6%[11.4 µM]	94.2	/
CCCCCC(C(=O)O)C(C)CC(=O)NC1CCCCC1 (stereo not given)	13.1µM*	3.6%	4.4%	8.6%	46.9	11.8%
CCC1CCC(C(=O)NC(C(=O)NCCN2CCOCC2)C(C)C)CC1 (stereo not given)	?	14.6%	15.5%	83.4%	-15.3	2.6%
CCOc1ccc(Oc2nc(Nc3ccc(C)cc3)nc(N(C)C)n2)nn1	/	11.2µM*	2.7%	5.8%	-19.8	2.7%
O=C(Nc1ccc2c(c1)OCO2)c1ccc(Cl)c(S(=O)(=O)N2CCOCC2)c1	18.4%	?	-15.8%	-12.5%	-5.3	?
COCCNC(=O)c1c(N)n(-c2cccc(C)c2)c2nc3ccccc3nc12	?	11.2µM*	-2.2%	-13.3%	-29.8	?
O=C(Nc1ccc(S(=O)(=O)N2CCCC2)cc1)C1CCN(S(=O)(=O)c2ccc(F)cc2)CC1	?	?	-1.0%	1.3%	?	13.1µM*
COC(=O)c1c(C)n(-c2ccccc2)c2ccc(O)cc12	/	?	-9.4%	-31.9%	3.9	?
CCC(=O)Nc1cc(-c2nn(C)c(=O)c3ccccc23)ccc1OC	?	-17.8%	0.9%	-1.3%	129.8	0.0%
Cc1[nH]c2ccccc2c1C(=O)C(=O)NCc1ccncc1	/	1.4%	/	/	6.1	/
CCOC(=O)C1(Cc2cccc(Cl)c2)CCCN(C(=O)CN2C(=O)CSC2=O)C1 (stereo not given)	24.5%	1.1%	-0.4%	2.1%	31.3	6.5%
CCOc1ccc(CCNC(=O)c2cc3sc(CC)cc3n2C)cc1OCC	/	/	/	8.7%	-12.7	/
COc1ccc(CNC(=O)COC(=O)c2cc(-c3ccco3)nc3ccccc23)cc1	3.2%	/	9.3%	11.2µM*	/	/
CC(C)Oc1ccc(C(CCNCc2ccc(O)cc2)c2ccccc2)cc1 (stereo not given)	1.17µM*	?	-2.0%	5.9%	-19.1	1.17µM*
COc1ccc(CN2CCN(C(=O)c3ccc(S(=O)(=O)NCc4ccco4)cc3)CC2)cc1F	-29.0%	?	2.9%	-5.7%	?	?
COc1ccc(OC)c(NC(=O)c2ccc3c(SCC(=O)O)c4c(nc3c2)CCCC4)c1	/	/	/	-3.0%	-10.8	/
CCCCCCCCN1C(=O)[C@H](CC(=O)NCCCN2CCCC2=O)C[C@@]2(C(=O)OC)CC(C)(C)CC=C12	/	/	/	/	4.1	/
O=C(CSc1nc2c(c(=O)n1-c1ccc(Cl)cc1)SCC2)Nc1nccs1	-7.8%	1.7%	5.3%	6.1%	-1.5	5.22µM*
COC(=O)[C@@H]1[C@@H](CO)[C@@H]2Cn3c(ccc(Br)c3=O)[C@H]1N2S(=O)(=O)c1cccc(C)c1	/	/	/	/	-1.7	/
Cc1cc(C(=O)N2CCC2(C)C(=O)O)c(C)o1 (stereo not given)	/	/	/	/	5.8	/
CCOCc1c(C(=O)NCC(c2ccco2)N2CCCC2)oc2ccccc12 (stereo not given)	/	-9.0%	-4.9%	/	62.9	/
c1ccc(COc2cncc(-c3cccnc3)c2)cc1	?	?	2.9%	-8.0%	-13.5	10.4µM*
CCOc1ccc(OCCC(=O)Nc2ccc(N3CCOCC3)cc2N2CCOCC2)cc1	/	/	/	/	-6.4	/
Cc1ccccc1NC(=O)Cc1nc(COC(=O)c2cccc([N+](=O)[O-])c2)cs1	4.15µM*	-8.0%	-1.3%	-7.2%	3.3	-8.8%
COCCCNC(=O)c1cc(-c2cccnc2)nc2ccccc12	?	4.1%	-2.4%	-0.9%	19.0	11.1%

From PubChem BioAssay
